Reference: PubChem BioAssay (NCATS)
Inconclusive results are not listed. Where a call stands in place of a potency, no number is given. Values without a mark were called inactive. The source made the active and inactive calls. Calls follow the shape of the dose curve; as a rule, active = well fitted inhibition curve with a large enough effect; inconclusive = small, poorly fitted or top-dose-only effect; inactive = flat fitted curve, though single readings scatter.
Potency is read from the fitted curve at half-maximal effect.

These compounds were tested against Glutathione peroxidase 1 (Homo sapiens) (UniProt P07203) (assay: Primary qHTS Assay for Inhibitors of Recombinant Selenoprotein Glutathione Peroxidase 1 (GPX1) (AID 1845191; also: nearly all actives have a fitted effect of over 65% in size)). Conditions: recombinant GPX1, GR-coupled NADPH fluorescence, 15 min; series mostly up to 48.8 µM.
Chain of Glutathione peroxidase 1 (Homo sapiens) (P07203 whole entry, looked up): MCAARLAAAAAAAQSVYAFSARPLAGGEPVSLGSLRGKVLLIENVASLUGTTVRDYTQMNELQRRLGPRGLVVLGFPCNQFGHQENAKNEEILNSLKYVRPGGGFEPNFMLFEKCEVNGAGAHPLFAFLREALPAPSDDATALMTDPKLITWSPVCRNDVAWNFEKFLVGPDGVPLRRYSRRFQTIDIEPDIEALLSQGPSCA
Outline: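 Recombinant GPX1 (10 nM final) was preincubated with compound for 30 min at room temperature, then reacted with 1 mM GSH, 0.5 mM CHP, 0.5 mM NADPH and 100 nM glutathione reductase; NADPH fluorescence (340/450 nm) was read at 0 and 15 min.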
In the case of `O=C(CO)[C@@H](O)[C@H](O)[C@@H](O)CO`, the Potency is reported as “inactive”. In the case of `CO/N=C(/C(=O)N[C@@H]1C(=O)N2C(C(=O)[O-])=C(C[n+]3ccn4ncccc43)CS[C@H]12)c1nsc(N)n1`, the Potency is reported as 20.2 µM (active). For `CC(C)(Oc1ccc(Cl)cc1)C(=O)OCCCOC(=O)C(C)(C)Oc1ccc(Cl)cc1`, the Potency was “inactive”. With `O=C(O)[C@@H](O)[C@H](O)[C@H](O)[C@@H](O)C(=O)O` the Potency was “inactive”. With `C/C(=N/NC(=O)c1ccncc1)C(=O)O` the Potency was “inactive”. `CCO[C@H](Cc1ccc(OCCc2ccc(OS(C)(=O)=O)cc2)cc1)C(=O)O` was tested, and the Potency was “inactive”. With `CCCCCC[C@@H](CCC)C(=O)O` the Potency was “inactive”. `NC(=O)C1(N2CCCCC2)CCN(CCCN2c3ccccc3CCc3ccc(Cl)cc32)CC1` was tested, and the Potency was “inactive”. With `O=[N+]([O-])c1cncn1CCN1CCOCC1` the Potency was “inactive”. `CCN(CC)CC(=O)OCC(=O)[C@@]1(O)CC[C@H]2[C@@H]3CCC4=CC(=O)CC[C@]4(C)[C@H]3[C@@H](O)C[C@@]21C` was tested, and the Potency was “inactive”. With `NS(=O)(=O)c1cc2c(cc1Cl)CN(C1CCCCC1)C2=O` the Potency was “inactive”. `Cc1cccc(N(C)C(=S)Oc2ccc3c(c2)C2CCC3C2)c1` (stereo not given) was tested, and the Potency was “inactive”. `CCCCCN(CCCOC)C(=O)C(CCC(=O)O)NC(=O)c1ccc(Cl)c(Cl)c1` (stereo not given) was tested, and the Potency was “inactive”. With `CCCCC/C=C\C/C=C\CCCCCCCC(=O)NC(C)c1ccccc1` (stereo not given) the Potency was “inactive”. `NCC[C@H](O)C(=O)N[C@@H]1C[C@H](N)[C@@H](O[C@H]2O[C@H](CN)[C@@H](O)[C@H](O)[C@@H]2O)[C@H](O)[C@@H]1O[C@H]1O[C@H](CO)[C@@H](O)[C@H](N)[C@@H]1O` gave an activity, negative = inhibition of -13.8% [at 0.4 µM].
